Data published in PubChem BioAssay AID1307 (SRMLSC, 2008).
Screen size: about 1,200 compounds; fewer than 10 were called active.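 The calls were made as follows: active = inhibition reaching a set limit at one or more tested concentrations; inactive = inhibition under that limit at every dose.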 These entries were drawn from the full list. Measured potencies and affinities stand elsewhere.

Test: RAM pathway signaling blockade in S. cerevisiae – dose response (AID 1307);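 also: 0% = DMSO vehicle wells and 100% = 10 µM 1-NA-PP1 control; higher inhibition means more yeast growth since RAM block rescues cells from 5-FOA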
Settings: S. cerevisiae RAM network URA3 reporter, 5-FOA growth OD615, stronger effect = higher value, yeast express analog-sensitive mutant Cbk1 kinase; at 100 µM unless noted

Max inhibition, inactive:
Cc1[nH]c2ccccc2c1/C=C/c1nc2ccccc2c(=O)n1-c1ccc([N+](=O)[O-])cc1 6.44%, N#Cc1nc(COc2ccccc2)oc1N1CCN(c2cccc(Cl)c2)CC1 3.36% [at 50 µM], O=C(COC(=O)c1ccc(-c2ccccc2)cc1)Nc1ccccc1-c1ccccc1 4.8% [at 50 µM], CC(C)(C)OC(=O)NCCCCCNC(=O)c1[nH]cnc1C(=O)N[C@@H](Cc1ccccc1)C(=O)OCc1ccccc1 6.61%, CCOc1ccc(NS(=O)(=O)c2ccc(NC(=S)NC(=O)CC(C)C)cc2)cc1 3.65% [at 0.196 µM], COc1cc(CC(NC(C)=O)C(=O)NC2CCN(c3c(Cc4ccccc4)c(C)nc4ncnn34)CC2)cc(OC)c1 (stereo not given) 3.02% [at 25 µM], O=C(/C=C/c1ccccc1)N1CCN(c2cccc(Cl)n2)CC1 6.02%, CCOC(=O)c1c(C)[nH]c(C(=O)C(C)Sc2ccc(Cl)cc2)c1C (stereo not given) 2.41% [at 12.5 µM], O=C(CSCc1ccc(Cl)cc1)Nc1cccc(C(=O)Nc2ccccc2C(=O)O)c1 1.32% [at 0.196 µM], CCOc1ccc(NC(=O)CSc2nnc(-c3ccccc3Cl)n2Cc2ccco2)cc1 1.32% [at 0.782 µM], C=CCN1C(=O)C(Cc2ccc(C)cc2)S/C1=N/N=C/c1ccco1 (stereo not given) 6.91%, CC(=O)c1cc(C(=O)c2ccccc2)sc1Nc1ccccc1 6.93%, CCOC(=O)c1c(-c2cccc([N+](=O)[O-])c2)csc1NC(=O)CCCOc1ccccc1OC 2.67% [at 50 µM], COc1ccc(CN(CCC(c2ccccc2)c2ccco2)C(=O)c2ccco2)cc1 (stereo not given) 4.81% [at 6.25 µM], COc1ccccc1NC(=O)C(Sc1ccccc1)c1ccccc1 (stereo not given) 2.18% [at 50 µM], CCOC(=O)/C(=C/c1ccc(N2CCC(c3ccccc3)=N2)cc1)C(C)=O 3.75%, O=C(COC(=O)C1(c2ccccc2F)CCCC1)Nc1ncc(C(F)(F)F)cc1Cl 2.79% [at 0.196 µM], CCOC(=O)c1cnc(SC)nc1Oc1cccc(NC(=O)c2ccc(C)cc2)c1 5.83% [at 50 µM], CCCC(CCC)=NNc1ccc(S(=O)(=O)Nc2ccccc2OC)cc1[N+](=O)[O-] 3.78% [at 0.391 µM], Cc1cccc(COCC(Cc2ccccc2)N2CCN(C(=O)c3ccc(C(F)(F)F)cc3)CCC2=O)c1 (stereo not given) 3.28% [at 0.782 µM], Cc1ccc(NC(=O)COC(=O)CCC(=O)c2ccc(C(C)(C)C)cc2)c([N+](=O)[O-])c1 2.67% [at 0.196 µM], CCOC(=O)c1sc(NC(=O)CCCn2nc([N+](=O)[O-])cc2C)c(C(=O)OCC)c1C 4.45% [at 0.782 µM], CCCCCCCCNC(=O)/C(C#N)=C/c1ccc(SC)cc1 5.43%, CCOC(=O)C(C)(C)N(Cc1cccc(C)c1)S(=O)(=O)c1cccc([N+](=O)[O-])c1 2.41% [at 50 µM], O=C(Nc1ccccc1-c1nnc(SCc2ccccc2)o1)c1ccccc1 4.39% [at 3.125 µM], Cc1ccc(-n2c(O)c(/C=N/c3ncn[nH]3)c3ccccc3c2=O)cc1 10.6%, COc1ccc(/C=C(\C#N)C(=O)NCCc2ccccc2)cc1OCc1ccccc1 4.42% [at 1.563 µM], CCOC(=O)C1=C(c2ccccc2)N=c2s/c(=C\c3cc(OC)c(OC)c(OC)c3)c(=O)n2C1c1cccs1 (stereo not given) 14.2%, O=C(COC(=O)c1cc(Cl)ccc1[N+](=O)[O-])NCc1ccc(Cl)cc1Cl 4.62% [at 1.563 µM], C=CCSc1nnc(CCCCCN2C(=O)c3cccc4cccc(c34)C2=O)o1 6.81%, Cc1ccc(/C=C/c2ccc(=O)n(Cc3ccccc3Cl)n2)cc1 3.92% [at 3.125 µM], O=C(/C=C/c1cccc(C(F)(F)F)c1)Nc1cccc(C(F)(F)F)c1 2.77% [at 12.5 µM], COc1ccc(C(=O)/C=C/c2ccc(OC)c(COc3ccccc3F)c2)cc1 3.26% [at 12.5 µM], S=C(NCCC(c1ccccc1)c1ccccc1)Nc1ccccc1Cl 2.81%, Cc1ccc(NC(=O)Cc2ccc(Cl)c(Cl)c2)cc1S(=O)(=O)N(C)C 1.65%, CCN(CC)S(=O)(=O)c1cccc(C(=O)OCC(=O)c2ccc3c(c2)OCCO3)c1 3.81% [at 6.25 µM], CC(C)Cn1c(N)c(-c2nc(C(C)C)c(C(=O)c3ccccc3F)s2)c(=O)n(C)c1=O 7.65%, COc1cccc(CN(Cc2ccccc2F)S(=O)(=O)c2ccc(S(=O)(=O)NCc3ccccc3)cc2)c1 4.33%, COc1cccc(CN(Cc2ccco2)C(c2ccc(F)cc2)c2nnnn2C(C)(C)C)c1 (stereo not given) 5.18%, O=C(COC(=O)c1ccc(CSc2ccc(Cl)cc2)cc1)Nc1ccccc1 4.59%, CCOC(=O)c1c(-c2ccc(OC)cc2)csc1NC(=O)CSc1ccccc1 5.06%, C=C(C)CNC(=S)Nc1nc2c(cc1C(=O)OCC)CCCC2 2.44% [at 25 µM], COC(=O)c1cc(=O)n(CCc2ccccc2)c(=Nc2ccc(F)cc2)s1 4.08% [at 50 µM], O=C(O)CSc1nc(-c2ccc(Cl)cc2)nc2c1oc1ccccc12 6.31% [at 50 µM], COc1ccc(OC)c(NC(=O)C(Sc2ccccc2)c2ccccc2)c1 (stereo not given) 4.44% [at 50 µM], O=C(Nc1ccccc1-c1nnc(SCc2ccccc2Cl)o1)c1ccccc1 2.67% [at 50 µM], Cc1ccccc1N1C(=O)CC1(C#N)c1ccc(OCc2ccccc2)cc1 (stereo not given) 3.12% [at 50 µM], O=C(CC12CC3CC(CC(C3)C1)C2)NC(=S)NCc1ccco1 5.22% [at 50 µM], Cc1ccc(Cl)cc1N1CCN(S(=O)(=O)c2ccc3[nH]c(=O)c(=O)[nH]c3c2)CC1 4.39%, O=C(CCCSc1nc2ccccc2[nH]1)Nc1nnc(-c2ccccc2)o1 1.46% [at 1.563 µM], Cc1cc(NC(=O)COC(=O)C(Nc2ccc(C(F)(F)F)cc2Cl)C(C)C)no1 (stereo not given) 3.28% [at 12.5 µM], Cc1ccccc1NC(=O)CCCSc1nc2ccccc2s1 1.4% [at 25 µM], O=C(OC(C(=O)Nc1cccc(C(F)(F)F)c1)c1ccccc1)C1CCCCC1 (stereo not given) 3.65% [at 50 µM], C=CCOc1c(Br)cc(CNc2ccc(NC(=O)C(C)C)c(OC)c2)cc1OCC 2.15% [at 3.125 µM], COc1ccccc1-n1c(COc2ccccc2-c2ccccc2)nnc1SCC(=O)c1c(N)n(C)c(=O)n(C)c1=O 11.9%, COc1ccc(Br)cc1C(=O)Nc1ccccc1-c1ccccc1 6.2% [at 50 µM], CCCC[C@@H]1C[C@H]1[C@@H](NC(=O)c1ccccc1)c1ccccc1C(F)(F)F 3.06%, CCOc1ccccc1NC(=O)C(OC(=O)c1cc(C)oc1C)c1ccccc1 (stereo not given) 4.82%, Cc1ccccc1Oc1ccc(-c2nc(N)nc(N)n2)cc1 3.9%, O=S(=O)(c1ccccc1F)N(Cc1ccco1)Cc1nnc(-c2ccccc2Br)o1 2.49% [at 1.563 µM], Cc1ccc(C)c(N2CCN(C(=O)c3ccc(Cn4c(=S)[nH]c5ccc(N6CCOCC6)cc5c4=O)cc3)CC2)c1 5.67%, CCOC(=O)C(C)Sc1nc2c(c(-c3cccs3)c1C#N)CCC2 (stereo not given) 3.89% [at 50 µM], Cc1ccc(OCc2nnc(SCC(=O)Nc3ccc4c(c3)OCCO4)n2Cc2ccco2)cc1 0.12% [at 0.782 µM], COC(=O)c1ccc(CSc2nc(-c3ccco3)cc(C(F)(F)F)n2)o1 5.27%, CCCCOc1nc2ccccc2nc1C(C#N)C(=O)NC1CCCCC1 (stereo not given) 4.45%, COc1ccc(-c2ccc(-c3noc(C4CCCCC4)n3)c(OC)n2)cc1 3.89% [at 50 µM], O=C(CSc1nc2ccccc2s1)CSc1nc2ccccc2s1 5.31%, O=C(Nc1ccccc1Cl)c1cccc(COc2cc(Cl)ccc2Cl)c1 2.59%, COc1ccc(Cc2nc(-c3ccc(-n4cccc4)cc3)no2)cc1OC 5.67%, CCCCOc1cccc(C(=O)NC(=S)Nc2cccc(C(F)(F)F)c2)c1 4.25%
